This is an account of results in PubChem BioAssay (EPA / NIEHS).

Records with an inconclusive call do not appear. Calls of active or inactive are those of the source. The calls were made as follows, unless noted: active = hit-call score of the fitted dose curve at least 0.9, where 1 is the maximum; inactive = score below 0.9.

Retinoic acid receptor RXR-alpha (Homo sapiens), sequence (P19793 whole entry, looked up): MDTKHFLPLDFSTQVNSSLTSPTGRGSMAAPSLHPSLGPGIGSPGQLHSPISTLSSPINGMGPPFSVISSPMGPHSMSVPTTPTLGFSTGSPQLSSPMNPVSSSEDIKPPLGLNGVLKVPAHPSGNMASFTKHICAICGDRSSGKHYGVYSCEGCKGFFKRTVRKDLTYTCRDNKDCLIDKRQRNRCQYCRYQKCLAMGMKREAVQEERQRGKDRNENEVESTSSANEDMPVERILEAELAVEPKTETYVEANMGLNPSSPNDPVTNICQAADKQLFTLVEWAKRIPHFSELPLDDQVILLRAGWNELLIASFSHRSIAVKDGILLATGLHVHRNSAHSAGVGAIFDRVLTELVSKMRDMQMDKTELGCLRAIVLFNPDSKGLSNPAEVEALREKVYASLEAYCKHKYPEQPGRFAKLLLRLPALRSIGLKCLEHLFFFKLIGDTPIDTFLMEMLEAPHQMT

In the first experiment the target is Retinoic acid receptor RXR-alpha (Homo sapiens) (UniProt P19793). Description: TOX21_TR_RXR_BLA_Agonist_Followup_ratio: Tox21 Thyroid Hormone Receptor beta Retinoid X Receptor alpha (RXRa) Agonism Beta-lactamase (BLA) Follow-Up Assay, Ratio (AID 2283968; active = hit-call score of the fitted dose curve at least 0.9, where 1 is the maximum). The procedure, abridged:
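RXRa-UAS-bla HEK293T cells, 5 h attachment at 37C/5% CO2, then 11 concentrations in triplicate for 16 h; 9-cis retinoic acid positive control. FRET-B/GCCF4-AM substrate 2 h at room temperature; 460:530 nm ratio, fitted for gain versus DMSO.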
As to `CCCN(CCC)C(=O)SCC`, the result was inactive.
Still for that read-out and setting: the same measure for `COC(=O)c1ccc(I)cc1S(=O)(=O)NC(=O)Nc1nc(C)nc(OC)n1`: “inactive”.
In the case of `CCNc1nc(N)nc(Cl)n1`, the outcome was inactive.

System in another experiment: not listed separately
Description: CCTE_Harrill_HTTr_Viability_DMEM_6hr: (Pilot) CCTE's 6-hour Cell Viability Assessment for the High-Throughput Transcriptomics (HTTr) Platform, in MCF-7 cells cultured in DMEM + 10% fetal bovine serum, Harrill Lab (AID 2283973). The procedure, abridged:
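MCF-7 cells in DMEM + 10% FBS, eight-point dilution series, 6 h exposure. Membrane integrity by propidium iodide exclusion with high-content imaging; bidirectional fit versus DMSO.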
`CC(C)(c1ccc(O)cc1)c1ccc(O)cc1`: the result was inactive.
Take `S=C([S-])NCCNC(=S)[S-].[Mn+2]`: the outcome was inactive.
As to `Cc1nn(C)c(Oc2ccccc2)c1C=NOCc1ccc(C(=O)OC(C)(C)C)cc1`, the result was inactive.
For the compound `C[C@]12CC[C@@H]3c4ccc(O)cc4C[C@@H](CCCCCCCCCS(=O)CCCC(F)(F)C(F)(F)F)[C@H]3[C@@H]1CC[C@@H]2O` (stereo not given in full), the result was inactive.
Take `C=CCOC(Cn1ccnc1)c1ccc(Cl)cc1Cl` (stereo not given): the result was inactive.
The same measure, in the same setting: the same measure for `N[C@@H](Cc1cc(I)c(Oc2ccc(O)c(I)c2)c(I)c1)C(=O)O`: “inactive”.
Regarding `CC(C)CCCCCCc1ccc(O)cc1`, the result was inactive.
